The values that follow come from PubChem BioAssay AID449762 (Southern Research Specialized Biocontainment Screening …, 2010).

The campaign covered roughly 330,000 compounds. About 1,900 (0.58%) were called active. About 4% were inconclusive and are not listed. The list is a sample of the results. Entries with a potency or affinity are not part of this list. Values without a mark were called inactive. Cut-off read from the data, not from the text of the source: inconclusive = inhibition above about 70% without an active follow-up result; inactive = below that.

This assay can be described thus: M. tuberculosis growth inhibition, HTS (AID 449762).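 Note: bacterial growth assessed after seven days of incubation.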 Particulars: M. tuberculosis H37Rv growth inhibition, 7H9 media; at 25 µM; active compounds read high.
For the compound `Cc1ccc(C(=O)c2coc3ccc(O)cc23)cc1`, the inhibition is 2.44%. `C[C@@H](NC(=O)[C@@H]1Cc2ccccc2CN1)C(=O)Nc1ccc2c(c1)OCCO2`: the inhibition was 8.26%. As for `Cc1[nH]c2ccc(OC(F)(F)F)cc2c1CCNCc1cccc([N+](=O)[O-])c1`, the inhibition was 62.9%. For `COc1ccc(CNCCc2c(C)[nH]c3ccc(OC(F)(F)F)cc23)c(OC)c1`, the inhibition was 35.2%. For the compound `C(=NC12CN3CN(CN(C3)C1)C2)c1ccc2c(c1)OCO2`, the inhibition was -3.64%. The result for `COC(=O)C1=C(c2ccc(F)cc2OCc2ccccc2)C[C@@H]2CC[C@H]1N2C(=O)NCc1ccc(F)cc1` reads -5.1%; that for `CC(Sc1nc(-c2ccccc2)nc2c1COC(C)(C)C2)C(=O)N1CCOCC1` (stereo not given), -20.2%. On to `O=c1oc(-c2cccs2)nc2ccccc12`, for which the inhibition was -3.68%. The result for `O=c1c2cnn(-c3ccccc3)c2nc(-c2cccs2)n1-c1ccc(Br)cc1` reads 1.78%; that for `Cc1ccc(-n2c(C)cc(/C=N/NC(=O)c3ccc(CN4CCOCC4)cc3)c2C)cc1`, -0.81%; that for `COc1cc(NC(=O)Cn2cnc(S(=O)(=O)N3CCOCC3)c2)cc(OC)c1OC`, -1.58%. Take `O=C1c2ccccc2-c2cccnc21`: the inhibition was -8.77%. For the compound `O=C1C(O)=C(O)C(=O)c2ccccc21`, the inhibition is -1.99%. Regarding `CCC1CCCCN1C(=S)NCc1ccccc1` (stereo not given), the inhibition is -0.48%. On to `CN(C)CCOc1cc(Cl)cc(Cl)c1`, for which the inhibition was 10%. The result for `Cc1nc2c(C(=O)N3CCN(c4ccccn4)CC3)cnn2c(C)c1Cc1cccc(Cl)c1` reads 48.5%; that for `Cc1ccc(C(=O)N/C(=C\c2ccco2)C(=O)NCc2cccnc2)cc1`, -2.29%. In the case of `O=C(NCc1cccnc1)/C(=C/c1ccc(-c2cccc(C(F)(F)F)c2)o1)NC(=O)c1ccccc1`, the inhibition is 11.6%.

In the case of `CCOC(=O)N1CCN(C(=O)CSc2ccc(C(=O)OC)cc2[N+](=O)[O-])CC1`, the inhibition was -7.7%. Take `Clc1ccccc1Cc1noc(CN2CCN(Cc3ccccn3)CC2)n1`: the inhibition was 2.36%. Turning to `CC(C)(C)c1ccc(C(=O)NC2CCS(=O)(=O)C2)cc1` (stereo not given), the inhibition was 1.38%. Consider `Cc1ccc(C(c2c(C)nn(-c3ccccc3)c2N)c2c(C)nn(-c3ccccc3)c2N)cc1`, for which the inhibition is 23.1%. Take `Cc1nn(-c2ccccc2)c(N)c1C(c1ccccc1)c1c(C)nn(-c2ccccc2)c1N`: the inhibition is 5.62%. As to `COc1ccc(OC)c(C(=O)COC(=O)CNC(=O)c2ccccc2)c1`, the inhibition is -2.57%. As to `O=C(Nc1ccccc1)N1CCCN(c2c(Cl)cncc2Cl)CC1`, the inhibition was 2.69%. For the compound `O=C(CN1CCN(Cc2ccccc2Cl)CC1)N/N=C/C=C\c1ccccc1[N+](=O)[O-]`, the inhibition is 3.7%. For `O=C(CN1CCN(Cc2ccccc2)CC1)N/N=C/C=C/c1ccccc1[N+](=O)[O-]`, the inhibition is 12%. Regarding `CCSc1nnc(NC(=O)c2nc3nc(C)cc(C)n3n2)s1`, the inhibition was -7.36%. `Cc1ccccc1OCC(=O)OCC(=O)Nc1ccc2c(c1)OCCO2`: the inhibition was -7.86%. For `Cc1ccc2c(c1)c1ncnc(N3CCN(c4ccccc4)CC3)c1n2C`, the inhibition is 0.15%. In the case of `Cc1ccc2c(c1)c1ncnc(N3CCOCC3)c1n2C`, the inhibition is -0.66%. For the compound `CC(=O)Nc1ccc(-c2csc(Nc3ncccn3)n2)cc1`, the inhibition was 10.8%.

Turning to `Cc1c(C(=O)N2CCN(c3ccccn3)CC2)cccc1[N+](=O)[O-]`, the inhibition was 3.8%. For `O=C(NNS(=O)(=O)c1ccccc1[N+](=O)[O-])c1ccc(O)cc1` the value was 13.9%. For `COC(=O)[C@]1(Cc2ccccc2)N[C@H](CN(C)C(=O)c2ccc(C)cc2)[C@@H]2C(=O)N(C)C(=O)[C@@H]21`, the inhibition was 2.73%. For the compound `CCC1(C)N=C(c2ccc3c(c2)OCO3)CC(c2ccccc2O)N1` (stereo not given), the inhibition was -5.31%. Regarding `CCOc1ccccc1C1N=C(c2ccc(OC)cc2)CC(c2ccccc2O)N1` (stereo not given), the inhibition was 13%.

For the compound `COc1cccc2cc(C(=O)N3CCCCC3C)c(=O)oc12` (stereo not given), the inhibition is -7.25%. Regarding `COCCOC(=O)c1c(N)n(CCCN2CCOCC2)c2nc3ccccc3nc12`, the inhibition was 0.66%. `COC(=O)c1c(N)n(CCCN2CCOCC2)c2nc3ccccc3nc12`: the inhibition was 4.91%. As to `Cc1[nH]c2ccccc2c1/C=N/NC(=O)CNC(=O)c1ccco1`, the inhibition is 1.49%. As to `COCCn1c(=S)[nH]c2cc(C(=O)N3CCc4ccccc4C3)ccc2c1=O`, the inhibition was 5.9%. Take `CC[C@H](C)[C@H](NC(N)=O)C(=O)NCCc1ccc(Cl)cc1Cl`: the inhibition is -2.03%. `Clc1ccc(CNc2ccc3nnc(-c4ccccc4)n3n2)cc1`: the inhibition was -9.56%.

With `Cc1ccc(CNc2ccc3nnc(-c4ccccc4)n3n2)cc1`, the inhibition was -2.25%. For `Cc1cc(C)n(CCOC(=O)C2C(C=C(Cl)Cl)C2(C)C)n1` (stereo not given), the inhibition was 6.12%. As to `CN(C)[C@@H]1C(=O)C(C(N)=O)=C(O)[C@@]2(O)C(=O)C3=C(O)c4c(O)cccc4[C@@](C)(O)[C@H]3C[C@@H]12`, the inhibition is 22.5%. The result for `CN(C)[C@@H]1C(=O)C(C(N)=O)=C(O)[C@@]2(O)C(=O)C3=C(O)c4c(O)cccc4[C@@](C)(O)[C@H]3[C@H](O)[C@@H]12` reads 31.9%; that for `C=C1c2cccc(O)c2C(O)=C2C(=O)[C@]3(O)C(O)=C(C(N)=O)C(=O)[C@@H](N(C)C)[C@@H]3[C@@H](O)[C@H]12`, 69.5%; that for `CSC(=NC#N)N1CCN(c2c(C)cccc2C)CC1`, -2.97%. In the case of `CC(C)CCNC(=O)C1CC(c2cccc(F)c2)=NO1` (stereo not given), the inhibition was -4.76%. For `O=C(NC1CCCC1)C1CCCN1S(=O)(=O)c1cccc2cccnc12` (stereo not given) the value was -5.92%; for `CC1CCCC(NC(=O)C2CCN(C(=O)Nc3ccccc3)CC2)C1C` (stereo not given), -2.53%; for `CCC(C)[C@H](NC(=O)[C@H](Cc1ccccc1)n1c(=O)[nH]c2ccccc2c1=O)C(=O)N1CCC(C(=O)O)CC1` (stereo not given in full), -6.06%.

For `O=C(OCC(=O)N1CCOCC1)c1cnc(Cl)c(Cl)c1`, the inhibition was -0.51%.

For the compound `CC(C)(Oc1ccc(Cl)cc1)C(=O)OCC(=O)N1CCCC1`, the inhibition was -3.13%. For `O=C(COC(=O)c1cnc(Cl)c(Cl)c1)c1ccc(F)cc1`, the inhibition was 2.14%. On to `O=C(OCC(=O)N1CCCC1)c1cnc(Cl)c(Cl)c1`, for which the inhibition is 2.91%. For the compound `CCOc1ccc(C(C)=O)cc1COC(=O)c1cnc(Cl)c(Cl)c1`, the inhibition was -3.39%. For `COc1ccc(N2CCN(C(=O)C(C)(C)Oc3ccc(Cl)cc3)CC2)cc1` the value was 2.08%.
